# Screening results (PubChem BioAssay)
# TTR transcr act – TTR transcription activators in neuroblastoma reporter cells, primary screen, cell-based, luminescence, SH-SY5Y, TTR promoter Gaussia luciferase | 100% = recombinant luciferase protein wells | 92,000 compounds, 1.3% hits | activation, % at 16.7 µM | AID 1117267, 2014;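 active means activation above the mean of all tested compounds plus 3 SD, cut at about 9.5% in these data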;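 further: cells exposed to compounds for one day before reading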
# HuH7 TTR inh – TTR promoter reporter inhibitors in hepatoma cells, counter-screen for TTR transcription activator project, cell-based, luminescence, HuH7 hepatoma; inhibition, % at 16.7 µM; 1,100 compounds, 4% hits; shares compounds with TTR transcr act; HuH7 TTR promoter-Gaussia luciferase reporter;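 active means average inhibition above the solvent-only control wells' mean plus 3 SD, cut at about 15% in these data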;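 further: inhibitors lower well luminescence so higher value means more inhibition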
# TTR up confirm – TTR transcription activators, retest, confirmation, cell-based, luminescence, SH-SY5Y, triplicate | activation, % at 16.7 µM | SHSY5Y TTR promoter Gaussia luciferase; 100% = purified Lucia enzyme wells, no cells | 1,100 tested, under 10 active | shares compounds with TTR transcr act;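 active means mean activation above a set limit taken from the earlier primary screen, cut at about 11% in these data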
# Numbers stand for hits; – = inactive. The sample as a whole holds a higher share of hits than the screen did.
SMILES,TTR transcr act,others
CN(C)c1ccc(/C=N/Nc2nncc3ccccc23)cc1,–,
CN=C1S/C(=C/c2cc(C)n(Cc3ccccc3)c2C)C(=O)N1C,–,
COC(=O)Cn1cc(C(=O)OC)c2ccccc21,–,
Cc1cc(C)n(C(=O)CNC(=O)C(c2ccccc2)c2ccccc2)n1,–,
Cc1ccc(S(=O)(=O)NCC2Cc3ccccc3N2S(=O)(=O)c2ccc(C)cc2)cc1 (centres undefined),–,
CC(=O)c1cccc(N(C(=O)c2ccco2)C(C(=O)NC2CCCC2)c2ccccc2F)c1 (centres undefined),–,
Cn1c(CCc2ccccc2)nnc1SCC(=O)N1CCOCC1,–,
O=C(NC12CC3CC(CC(C3)C1)C2)c1cc(F)c(F)cc1Cl,–,
O=C(C1CCCCC1)n1ccc2ccc(-c3ccc4ccn(Cc5ccccc5)c4c3)cc21,–,
COc1ccc(/C=N/NC(=O)c2cccc(OC(F)(F)C(F)F)c2)c(OC)c1OC,–,
Cc1cc2nc(-c3ccco3)cc(C(F)(F)F)n2n1,–,
Cc1cccc(N(C(=O)Cn2nnc3ccccc32)C(C(=O)NCc2ccco2)c2ccncc2)c1C (centres undefined),–,
CCOC(=O)c1cnc2cc(-c3ccc(C(C)(C)C)cc3)nn2c1N,–,
O=S1(=O)[C@H]2C[C@@H]3C=C[C@@]2(CN1Cc1ccc(Cl)cc1)O3,17,HuH7 TTR inh=–;TTR up confirm=–
O=C(c1cccc(S(=O)(=O)Nc2ccccc2Cl)c1)N1CCN(c2ccccc2O)CC1,–,
C[C@H]1[C@H](NC(=O)c2cccc(Cl)c2)CC[C@@]23CCCN2C(=O)CCC[C@@H]13,–,
CC(O)(c1ccc(F)c(F)c1)c1nc(-c2cc(F)cc(F)c2)cs1 (centres undefined),–,
COc1ccc(N=Cc2[nH]c3ccccc3c2O)cc1,14,HuH7 TTR inh=–;TTR up confirm=–
COc1ccc(/C=N\NC(=O)CCc2c(C)n[nH]c2C)c(OC)c1OC,–,
COc1cc(/C=C/C(=O)O)cc(S(=O)(=O)NNC(=O)c2cc(C)oc2C)c1OC,–,
O=C(C1CCCCC1)N1C[C@H](n2cc(-c3ccc(F)cc3)nn2)[C@@H](O)C[C@@H]1c1ccccc1,13,HuH7 TTR inh=–;TTR up confirm=–
O=C(NCc1ccccn1)[C@@H]1CCCN1C(=O)[C@@H]1CCCN1C(=O)c1cccc(Cl)c1,–,
O=C(NCC1CC1)c1ccc(-n2ccnc2)c2ccoc12,–,
COc1ccc(N(C(=O)Cc2cccs2)C(C(=O)NC2CCCC2)c2ccncc2)cc1 (centres undefined),18,HuH7 TTR inh=–;TTR up confirm=–
CSc1ncccc1C(=O)OCc1ccccc1F,–,
SMILES,TTR transcr act,others
CCn1c(C)nc2cc(S(=O)(=O)N3CCCC3)ccc21,–,
CCN1C(=NCCc2ccc([N+](=O)[O-])cc2)N[C@@H](c2ccccc2)[C@H](C(=O)OC)[C@H]1C,–,
CC(=O)c1sccc1NC(=O)c1ccccc1C(=O)O,–,
N#Cc1ccccc1S(=O)(=O)N1CCN(C(=O)CN2C(=O)NC3(CCCC3)C2=O)CC1,–,
Cc1ccnc2nc(C(=O)Nc3nc4ccccc4s3)nn12,–,
O=C(Nc1cc(C2CC2)nn1-c1ccccc1)c1ccc(F)cc1,–,
CCCC1CCC2(CC1)CCC2OC(=S)Nc1ccc(Cl)cc1 (centres undefined),–,
CCOC(=O)C(=O)Nc1ccccc1C#N,24.8,HuH7 TTR inh=–;TTR up confirm=–
O=C(NCc1cccc(C(F)(F)F)c1)c1csc([C@H]2C[C@H](O)[C@@H](CO)O2)n1,–,
O=C(Nc1ccc(C(O)(C(F)(F)F)C(F)(F)F)cc1)c1ccc(Cl)cc1,–,
COc1ccc(S(=O)(=O)NCc2cccnc2)c(Cl)c1Cl,–,
CCN(CC)S(=O)(=O)c1cc(NS(=O)(=O)c2cccc(Cl)c2Cl)ccc1C,–,
O=C(CCn1c(=O)oc2ccccc21)Nc1ccc(N2CCOCC2)cc1,–,
Cc1nn(C)cc1NC(=O)C[C@H]1CC[C@H]2[C@@H](COc3ccc(NC(=O)Nc4ccccc4)cc3C(=O)N2C)O1,–,
CC1CCCN(CC(=O)N2c3ccccc3Sc3ccccc32)C1 (centres undefined),15.1,HuH7 TTR inh=–;TTR up confirm=–
COc1ccccc1NS(=O)(=O)c1cc(NC(C)=O)ccc1N1CCCCC1,–,
O=C(CCC(=O)c1cccs1)OCC(=O)c1ccccc1F,–,
C[C@@H](OC(=O)N1CCCCC1)[C@H]1O[C@]2(C)CCCC[C@H]1O2,–,
O=C(Nc1ccc(F)cc1)c1ccccc1NC(=O)C1CCCCC1C(=O)O (centres undefined),–,
CCCCC1CCC(c2nc(-c3cccnc3)no2)CC1 (centres undefined),13.5,HuH7 TTR inh=–;TTR up confirm=–
Brc1cccc(C2Nc3cccc4cccc(c34)N2)c1,–,
O=C(OCC#CCSc1nnc(-c2ccccc2)o1)c1ccc(F)cc1,–,
CC1(c2nnnn2Cc2ccccc2)CCCCC(=O)N1Cc1cccs1 (centres undefined),–,
CCC(=O)N(c1nnc(SCC(=O)NN2C(=O)NC3(CCC(C)CC3)C2=O)s1)C1CC1 (centres undefined),–,
O=C(Nc1ccc(F)cc1)OCc1cn(Cc2cccc(F)c2F)nn1,–,
SMILES,TTR transcr act,others
Cc1ccc(CN2CCCCC(NC(=O)c3c(F)cccc3F)C2=O)cc1 (centres undefined),–,
O=S1(=O)c2c(cccc2N2CCC[C@H]2CO)OCCCN1C1CC1,–,
COC(=O)c1[nH]c2cc(OC)ccc2c1NC(=O)CCN1CCN(c2cccc(C)c2C)CC1,22,
CCn1c(=O)c([N+](=O)[O-])c(NCCc2ccc(OC)c(OC)c2)c2ccccc21,–,
S=C(NCc1cccnc1)Nc1ccc(Oc2ccc(Cl)cc2)cc1,–,
COc1ccc(CCC(=O)OCC(=O)Nc2sccc2C(N)=O)cc1,–,
COC(=O)[C@]12C[C@H](CC(=O)NCC34CC5CC(CC(C5)C3)C4)C(=O)N(Cc3ccc(Cl)cc3Cl)C1=C[C@H](C(C)C)O[C@@H]2C1CC1,–,
O=C(/C=C/c1ccccc1Cl)OCC(=O)c1ccc[nH]1,–,
CC(C)C[C@@H](CO)N1CCN(CCCc2ccccc2)CCC1=O,–,
CCOC(=O)/C(=C\c1ccc(C)cc1)NC(=O)c1ccccc1,–,
CCCCOc1ccc(C(=O)NC2CCCCN(Cc3ccccc3C)C2=O)cc1 (centres undefined),–,
COc1ccccc1C(O)c1nccn1C (centres undefined),14,HuH7 TTR inh=–;TTR up confirm=–
CCCSc1ncnc2[nH]ncc12,12.8,HuH7 TTR inh=–;TTR up confirm=–
CC(C)(C)NC(=O)c1nn(Cc2ccccc2)c(=O)c2ccccc12,10,HuH7 TTR inh=–;TTR up confirm=–
CC(C)[C@H](NC(=O)[C@@H]1Cc2ccccc2CN1C(=O)OC(C)(C)C)C(=O)NCC1CCC(C(=O)O)CC1 (some centres undefined),–,
Cc1ccccc1C(C(=O)NCc1ccco1)N(CC1CCCO1)C(=O)Cn1nnc2ccccc21 (centres undefined),12,HuH7 TTR inh=–;TTR up confirm=–
CN(CC(=O)Nc1cccc(F)c1)C(=O)c1ccc(OCC2CCCO2)cc1 (centres undefined),–,
CCCCc1c(C)[nH]c2nc3ccccc3n2c1=O,–,
CC1=C(C(=O)Nc2cccc(C(=O)NC(C)c3ccccc3)c2)SCCO1 (centres undefined),11,HuH7 TTR inh=–;TTR up confirm=–
